Results from PubChem BioAssay AID624297 (National Center for Advancing Translational Sciences (NCATS), 2012).
About 6,200 (1.8%) of roughly 340,000 compounds were called active. Inconclusive results (about 10%) are left out. This excerpt belongs to a sample that is enriched for actives. A number with no mark means an inactive call. The call rests on the fitted dose curve; in most records, active means well fitted activation curve with a large enough effect; inconclusive means small, poorly fitted or top-dose-only effect; inactive means no such curve, though single readings can be large or run the other way.

Assay: A quantitative high throughput screen for small molecules that induce DNA re-replication in SW480 colon adenocarcinoma cells. Further: nearly all actives have a fitted effect of over 55% in size. On re-replication activation: % of control where 0% means no effect.
Conditions: Hoechst DNA content imaging, 48 h; series mostly up to 46.1 µM; re-replication activation: at the top concentration
Summary of the method: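 Per well, 250 cells were exposed to pinned compound for 48 hr. Nuclear DNA was visualised with Hoechst (40 min, 37 C) and total object intensity recorded by fluorescence scanning.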
Potency means the concentration at half of the fitted maximal effect.

Row | Compound | re-replication activation | Potency
1 | CC[C@]12c3[nH]c4cc(CCC(=O)N(C)C)ccc4c3CCN1C(=O)[C@@H](CC(=O)NCC13CC4CC(CC(C4)C1)C3)C[C@@H]2C(=O)N1CCN(C(=O)C2CC2)CC1 | -2.17% [at 9.22 µM] | 
2 | COc1ccc(C)cc1NC(=O)CSc1cccc[n+]1[O-] | -10.9% | 
3 | CC(=O)Nc1ccc(NC(=O)C(C)OC(=O)c2ccccc2C(=O)c2ccc(Cl)c([N+](=O)[O-])c2)cc1 (stereo unspecified) |  | 16.4 µM (active)
4 | COc1ccc2oc(N)nc2c1 | -6.24% | 
5 | O=C(N/N=C/c1c[nH]c2ccccc12)c1ccccc1O | -1.5% | 
6 | CC(=O)NC(CC(=O)Nc1ccc(S(=O)(=O)N2CCOCC2)cc1)c1ccccc1 (stereo unspecified) | -3.64% | 
7 | CCc1nc(C)cn1S(=O)(=O)c1cc(OC)c(C)cc1C | -6.97% | 
8 | COc1ccccc1CC(=O)Nc1ccc(F)cc1F | 15.1% | 
9 | CCOc1ccccc1N1CCN(C(=O)c2ccc3[nH]c(C)c(C)c3c2)CC1 |  | 18.4 µM (active)
10 | O=C(CSc1cccc[n+]1[O-])c1ccc(Cl)cc1 | 9.54% | 
11 | O=C(NN=Cc1ccccc1)c1ccccc1 | -1.63% | 
12 | C/C(=N\Nc1ccccc1)c1cccs1 | -8.99% | 
13 | O=C(c1ccc(N2CCOCC2)c([N+](=O)[O-])c1)N1CCN(c2ccccc2F)CC1 | -0.686% | 
14 | CN(C)C(=O)CCc1ccc2c3c([nH]c2c1)[C@]1(C)[C@@H](C(=O)N2CCOCC2)C[C@H](CC(=O)NCCc2ccccn2)C(=O)N1CC3 | 2.59% | 
15 | Cc1ccc(C(=O)Nc2ccn(C)n2)cc1 |  | 18.4 µM (active)
16 | CCCCCCc1ccc(O)cc1O | 0.114% | 
17 | COc1ccc(C(CNC(=O)c2cccc(S(=O)(=O)Nc3ccc(Br)cc3)c2)N(C)C)cc1 (stereo unspecified) | 6.62% | 
18 | Cc1cccn2c(=O)c3cc(C#N)c(=O)n(CCCN4CCOCC4)c3nc12 | -24.6% | 
19 | CCOc1cccc(-n2nnnc2-c2ccc(OC)cc2)c1 |  | 13 µM (active)
20 | COC(=O)[C@]1(CC(C)C)N[C@H](c2ccc(SC3CCCCC3)cc2)[C@@H]2C(=O)N(C)C(=O)[C@@H]21 | -11.8% | 
21 | Cc1cccc(Nc2nc3c(S(=O)(=O)c4ccccc4)nnn3c3ccccc23)c1C | 0.398% | 

Row | Compound | re-replication activation | Potency
22 | O=C(/C=C/c1ccc([N+](=O)[O-])o1)NNC(=O)c1ccc(F)cc1 |  | 3.66 µM (active)
23 | O=C(CCl)Nc1ccc(Sc2ccc(NC(=O)CCl)cc2)cc1 |  | 4.61 µM (active)
24 | CN(Cc1ccc(CNC[C@H]2O[C@@H](n3cnc4c(N)ncnc43)[C@H](O)[C@@H]2O)o1)S(C)(=O)=O | -0.482% | 
25 | CC1O[C@@H](OC2C(O)C(C)O[C@H](OC(=O)[C@]34CCC(C)(C)C[C@H]3C3=CCC5[C@@]6(C)CC(O)C(O[C@@H]7OC(CO)C(O)[C@@H](O)[C@@H]7O)[C@@](C)(C(=O)O)C6CC[C@@]5(C)[C@]3(CO)CC4)C2O[C@H]2OC(C)[C@@H](O[C@@H]3OCC(O[C@@H]4OC(CO)C(O)[C@H](O)C4O)[C@@H](O)[C@@H]3O)[C@H](O)C2O)C(O)C(O)C1O (stereo partly specified) | -10.5% | 
26 | CC(=O)OCC(=O)C1(O)CCC2C3CC(C)C4=CC(=O)CCC4(C)C3C(O)CC21C (stereo unspecified) | -2.38% | 
27 | CC(C)(C)c1ccc(C(=O)NCC(=O)OCN2C(=O)c3ccccc3C2=O)cc1 | 0.942% | 
28 | COc1cc(OC)c(/C=N/NC(=O)c2ccc([N+](=O)[O-])cc2)cc1Br | -8.94% | 
29 | Fc1ccccc1CCNc1nnnn1-c1ccccc1 | 8.82% | 
30 | CCOC(=O)[C@H]1[C@H]2COc3cc(OC)ccc3[C@@H]2N2C(=O)CN(Cc3ccc(Cl)cc3)C(=O)[C@@]12C | -16.4% | 
31 | CCOC(=O)c1sc(NC(=O)CSc2nc(C)cc(C(F)(F)F)n2)c(C#N)c1C | 11.7% | 
32 | CS(=O)(=O)Nc1ccccc1C(=O)OCC(=O)NC1CC1 | -13.3% | 
33 | Cc1csc(NC(=O)c2ccc(-c3ccc(Cl)cc3Cl)o2)n1 |  | 13 µM (active)
34 | COc1ccc(C(=O)Nc2ccc(C3(C#N)CCCC3)cc2)cc1OC | 10.6% | 
35 | O=C(c1ccc(Cl)c(S(=O)(=O)N2CCCCCC2)c1)N1CCN(c2ccc(O)cc2)CC1 | -4.95% | 
36 | CCOC(=O)c1cc2c(=O)n3ccccc3nc2n(CC(C)C)c1=NC(=O)c1c(-c2c(F)cccc2Cl)noc1C |  | 13 µM (active)
37 | O=C(NCCc1ccccc1)c1c[nH]c2ccc(F)cc2c1=O | 2.52% | 
38 | CC(NC(=O)COC(=O)c1ccc2ccccc2n1)c1ccccc1 (stereo unspecified) | -3.09% | 
39 | C[C@H](O)[C@@H]1C(=O)N2CCc3ccc(N4CCOCC4)cc3[C@@H]2C[C@@H]1N(C)C(=O)C(C)(C)C | 0.113% [at 9.22 µM] | 
40 | Cc1ccc(C(=O)CNc2ccc(F)cc2)cc1 | 5.96% | 
41 | Cc1cc(C(=O)Nc2nnc(C3CC3)s2)c(C)s1 | -62.8% | 
42 | CS(=O)(=O)c1sc2nc(-c3ccccc3)cc(-c3ccccc3)c2c1N |  | 11.2 µM (active)

Row | Compound | re-replication activation | Potency
43 | O=C(NCCc1ccc(F)cc1)c1ccc2nccnc2c1 | -5.68% | 
44 | CCOC(=O)C(CO)NC(=O)C1(NC(C)=O)CCCC1 (stereo unspecified) | -10.1% | 
45 | COc1ccc(-c2ccc3c(c2)[C@@H]2C[C@H](N(C)S(=O)(=O)c4ccccc4)[C@H]([C@H](C)O)C(=O)N2CC3)cc1 | -8.75% | 
46 | CCOC(=O)C1=C(c2ccccc2)NC(=S)NC1c1ccc(Cl)cc1 (stereo unspecified) | -90.1% | 
47 | Cc1cccc(NC(=O)c2cc([N+](=O)[O-])ccc2N2CCN(C)CC2)c1 | 0.478% | 
48 | C=CCn1c(SCc2c(C)noc2C)nc2sc3c(c2c1=O)CCC(C)C3 (stereo unspecified) |  | 9.2 µM (active)
49 | COc1ccc(-c2cc(C(F)(F)F)nc(NCc3cccnc3)n2)cc1 | -5.23% | 
50 | COC(=O)c1c(NC(C)=O)sc(C(=O)Nc2ccccc2OC)c1C | -22.9% | 
51 | CCN1CCN(C(c2cccnc2)c2cc(Cl)c3cccnc3c2O)CC1 (stereo unspecified) |  | 20.6 µM (active)
52 | Cc1noc(C)c1NC(=O)Nc1ccc2c(c1)C(=O)N([C@H](C)CO)C[C@H](C)[C@@H](CN(C)S(=O)(=O)c1cn(C)cn1)O2 | -13.9% | 
53 | COc1cc2c(cc1CNC[C@H]1O[C@@H](n3cnc(C(N)=O)n3)[C@H](O)[C@@H]1O)OCO2 | 9.12% | 
54 | O=C(COC(=O)c1ccc(Br)o1)NC12CC3CC(CC(C3)C1)C2 | -5.15% | 
55 | CC1(C)C(=O)CCC2(C)C1=CCC1C2C(=O)CC2(C)C1CCC2(O)C(=O)CO (stereo unspecified) | -5.75% | 
56 | O=C(O)c1ccc(S(=O)(=O)c2ccccc2)s1 | 2.18% | 
57 | Nc1nonc1-n1nnc(C(=O)N/N=C/c2cc(Br)ccc2O)c1CSC1=NCCS1 |  | 13 µM (active)
58 | O=C(/C=C/c1cccc(C(F)(F)F)c1)N1CCN(c2ccccn2)CC1 |  | 4.61 µM (active)
59 | COc1ccc(N=C(C)c2sc3ccccc3c2O)cc1 | -7.9% | 
60 | Cc1ccc(O)c(-c2cc(C(=O)NCc3ccccc3)[nH]n2)c1 | -3.89% | 
61 | Cc1cccn2c(=O)c3cc(C(=O)NC4CCCCC4)sc3nc12 | -5.17% | 
